Rows were chosen to be rich in hits. Some 2.3% of all compounds tested hit in one or more screens of this group.
M1 ag parental – counter-screen for M1 agonists: effect in parental CHO-K1 cells; activation, % at 3 µM; 360,000 compounds, 0.48% hits; Fluo-8 calcium fluorescence; scaled to maximal ATP response, vehicle zero; AID 602248, 2012; in the data active = activation above about 15%;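 also: untransfected CHO-K1 host cells lacking M1 receptor as counterscreen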
CHO-K1 Ca antag – nonselective inhibitor or artifact in parental CHO-K1 cells; ATP-induced calcium, Fluo-8 fluorescence; inhibition, % at 3 µM; 360,000 compounds, 0.6% hits;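 active = inhibition above a per-plate cutoff, the plate's mean sample inhibition plus 3 SD, cut at about 24% in these data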;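 also: 0% = DMSO plus EC80 ATP and 100% = DMSO alone without ATP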
M1 antag – human M1 muscarinic receptor antagonists, primary screen, CHO-K1 cells, Fluo-8 calcium fluorescence, 1536-well; Muscarinic acetylcholine receptor M1 (Homo sapiens), P11229; CHO-K1 hM1, ACh EC80 antagonist; inhibition, % at 3 µM; 360,000 compounds, 1.3% hits; AID 588852, 2011;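 active = percent inhibition above its own plate's cutoff, namely the mean of that plate's compound wells plus 3 SD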;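 also: peak over basal fluorescence ratio during 140 s after agonist addition; 0% = ACh EC80 plus DMSO and 100% = DMSO alone without agonist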
Target sequence (P11229 whole entry, looked up): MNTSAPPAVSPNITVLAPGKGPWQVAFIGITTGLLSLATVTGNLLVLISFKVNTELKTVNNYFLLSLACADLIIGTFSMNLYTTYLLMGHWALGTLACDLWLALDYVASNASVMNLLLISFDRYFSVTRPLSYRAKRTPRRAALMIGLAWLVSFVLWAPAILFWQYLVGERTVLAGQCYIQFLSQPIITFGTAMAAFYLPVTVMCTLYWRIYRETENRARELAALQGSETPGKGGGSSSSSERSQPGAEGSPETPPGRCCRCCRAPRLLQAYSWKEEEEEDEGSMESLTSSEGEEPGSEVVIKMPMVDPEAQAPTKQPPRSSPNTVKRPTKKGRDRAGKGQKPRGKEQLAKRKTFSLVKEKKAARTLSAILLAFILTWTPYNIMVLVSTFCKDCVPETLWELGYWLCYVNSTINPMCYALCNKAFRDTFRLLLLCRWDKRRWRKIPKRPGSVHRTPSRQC
CHO-K1 Ca PAM – nonselective calcium activators in parental CHO-K1 cells, primary screen, counter-screen for M1 PAM project, cell-based, Fluo-8 calcium fluorescence, full deck, 1536-well; ATP EC20; 0% at ATP EC20, 100% at ATP max; activation, % at 3 µM; 360,000 compounds, 0.02% hits;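 active = activation above the run cutoff, the mean activation of all test compounds plus 3 SD, cut at about 40% in these data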;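 also: peak over basal fluorescence ratio in a 140 s read after ATP addition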
M1 PAM – human M1 muscarinic receptor positive allosteric modulators, primary screen, CHO-K1 cells, Fluo-8 calcium fluorescence, 1536-well; Muscarinic acetylcholine receptor M1 (Homo sapiens), P11229; CHO-K1 hM1, ACh EC20; 0% = ACh EC20, 100% = maximal ACh; activation, % at 3 µM; 360,000 compounds, 0.088% hits; AID 588819, 2011; in the data active = activation above about 19%, passing the limit was not always enough
M1 ag – human M1 muscarinic receptor agonists, primary screen, Fluo-8 calcium fluorescence, CHO-K1 cells, HTS; Muscarinic acetylcholine receptor M1 (Homo sapiens), P11229; CHO-K1 hM1, agonist mode; 0% DMSO, 100% acetylcholine EC100; activation, % at 3 µM; 360,000 compounds, 0.33% hits;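 active = activation above the run's mean compound activation plus 3 SD, cut at about 16% in these data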;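 also: peak over basal fluorescence ratio within a 140 s kinetic read after compound addition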
Active calls of the source: *; ! = not confirmed by another sample.

SMILES	M1 ag parental	CHO-K1 Ca antag	M1 antag	CHO-K1 Ca PAM	M1 PAM	M1 ag
CC(C)N1C(=O)S/C(=C/c2ccc(Sc3nc4ccccc4[nH]3)o2)C1=O	5	15	17	-10	-15	-5
O=C(CCCCCNC(=O)N1CCn2c1nc1ccccc12)NCCc1ccccc1	1	-19	18	1	-8	-4
CCCCCc1nc2sc3c(c2c(=O)n1NC(=O)c1ccc([N+](=O)[O-])cc1)CC(C)(C)OC3	12	21	21	0	-23	-4
CC1CCCN(CCOCCOc2ccc(Cl)cc2Br)C1 (stereo unspecified)	2	-7	66*	14	-23	-7
COc1ccc([C@H]2CN(c3ccc(OC)cc3)C(=O)[C@@H]2CC(=O)Nc2ccc(Br)cc2)cc1	0	-19	-9	12	5	-2
NS(=O)(=O)c1ccc(NC(=O)/C=C/c2cn(-c3ccccc3)nc2-c2cccc(Cl)c2)cc1	0	-4	-12	-5	10	-5
Cc1cc(C)c2nc(N3CCC(C(=O)NCCCN4CCCCC4)CC3)sc2c1	0	13	76*	11	-20	-5
Cc1nc(CN2CCN(Cc3nc(C(c4ccccc4)c4ccccc4)no3)CC2)cs1	0	3	65*	6	-32	-13
Cc1cccc(OCC(=O)N2CCN(c3nnc(-c4ccccc4)c4ccccc34)CC2)c1	5	-6	57*	9	-28	-6
O=C(c1ccc(-n2c(SCc3cccc(F)c3)nc3ccccc3c2=O)cc1)N1CCOCC1	0	1	-4	6	4	0
COc1ccc(CNC(=O)COC(=O)c2cccs2)cc1	1	14	-14	5	21	0
CN(C(=O)COC(=O)c1ccccc1C(=O)N1CCN(c2ccccc2)CC1)c1ccccc1	3	-17	6	10	0	-4
O=C(NCCC1=CCCCC1)Nc1ccc2nsnc2c1	10	12	12	6	-16	-5
N#Cc1c(C(F)(F)F)cc(-c2ccco2)nc1SCc1ccncc1	13	4	12	1	-3	8
CC(=O)N/C(=N\c1nc(C)cc(C)n1)Nc1ccccc1Cl	0	-5	12	-9	4	-6
COC(=O)c1ccc(/C=N\NC(=O)CC(=O)NCCc2ccccc2)cc1	17*	15	-2	2	7	-7
Cc1ccc(OCC(=O)N2CCCCC2)c(Br)c1	0	-16	-23	7	27*	-1
N#CCc1c(C#N)c(N)nc(N2CCN(C=O)CC2)c1C#N	0	24*	6	-8	-11	-5
CN1CCN(c2ccc(NC(=O)c3ccc(Oc4ccccc4)cc3)cc2)CC1	2	0	46*	-11	-30	-10
CCSC(=O)NC1CCCCC1	-1	1	-14	-11	22	1
CCN(CC)CCNC(=O)C1c2ccccc2Oc2ccccc21	2	-11	93*	22	-30	-10
Cc1ccc(N=C2SC(C(=O)NCCc3ccccc3)CC(=O)N2C)cc1C (stereo unspecified)	2	-9	14	17	-17	-7
COc1cc(NC(=O)c2cc([N+](=O)[O-])ccc2NC(=O)CN2CCN(c3ccccn3)CC2)cc(OC)c1	2	-4	34*	-2	-11	-4
O=C(O)c1ccc(NC(C(=O)c2ccccc2)c2ccccc2)cc1 (stereo unspecified)	0	17	-2	-13	8	7
CCOC(=O)C1CCN(CC(C)(C)NS(=O)(=O)c2ccc(C)cc2)CC1	2	-15	-27	4	27*	-12
SMILES	M1 ag parental	CHO-K1 Ca antag	M1 antag	CHO-K1 Ca PAM	M1 PAM	M1 ag
N#C/C(=N\Nc1cccc(Cl)c1)C(=O)c1ccccc1	5	29*	15	-3	-3	5
CCOCCCNC(=O)c1[nH]c(C)c(C(C)=O)c1C	0	24*	-11	-5	3	-1
CN(C)c1ncnc2c1ncn2[C@H]1CN(Cc2cccnc2)C[C@@H](CO)O1	1	-5	-15	19	12	0
Cc1ccc(NC(=O)CCC(=O)OCC(=O)c2ccc(Oc3ccc([N+](=O)[O-])cc3)cc2)c(C)c1	1	30*	10	-1	2	2
c1ccc(CN2CCN(Cc3nnc(-c4ccccc4)o3)CC2)cc1	2	-9	35*	12	-16	-6
CC(=O)c1c(C)oc2ccc(N(C(C)=O)S(=O)(=O)c3ccc(F)cc3C)cc12	1	-8	-12	15	11	-3
Cc1ccc(NC(=O)Nc2nnc([C@H]3C[C@H](O)[C@@H](CO)O3)s2)cc1	0	-19	-9	14	5	-2
Cn1ncc(Oc2ccc([N+](=O)[O-])cc2)c(Cl)c1=O	15*	7	-2	3	6	-3
Cc1ccc(S(=O)(=O)CCN2C=CC(C(F)(F)F)=NCC2)cc1	17*	2	-14	11	14	6
CC1(C)Cc2c(sc(NC(=O)c3ccc(Br)o3)c2C#N)CO1	0	25*	-2	-8	7	-1
OCCCCCNc1ncnc2ccccc12	15*	3	14	3	-6	0
COc1ccc(CCNC(=O)c2cc(-c3ccncc3)nc3c(Cl)cccc23)cc1OC	5	-4	38*	-15	-12	-3
CC(=O)c1ccc(S(=O)(=O)N2CCN(CC(=O)Nc3ccnn3C3CCCC3)CC2)cc1	0	-13	-9	4	15	-5
C=CC[C@@H](CC(=O)N(CCO)Cc1ccccc1)C(=O)NC[C@H](OC(=O)[C@@H](CC=C)Cc1ccc(F)cc1)c1ccccc1	6	-11	34*	-12	-17	-1
CCCC(=O)Nc1nnc(Cc2ccccc2)s1	0	31*	14	-7	-8	-2
CC1CCC2(CC1)NC(=O)N(CC(=O)NCCc1ccc(F)cc1)C2=O (stereo unspecified)	0	0	2	8	3	-6
